SARS PLP yeast – inhibitors of SARS-CoV papain-like protease in yeast; S. cerevisiae expressing SARS-CoV PLpro, growth rescue; 0.19% of 330,000 active; Potency, µM (doses to about 32.9 µM), for the others: top-dose activity, positive = growth rescue, actives largely listed as activators; calls by dose curve; further: 0% is about no effect; nearly all actives have a fitted effect of over 55% in size
Pf growth 48h – P. falciparum growth inhibition at 48 hours (one generation) | AID 504832 | Potency, µM (top dose mostly 28.7 µM), without a hit: at the top dose activity change, negative = inhibition, usual class: inhibitors | 5.9% of 310,000 active | P. falciparum luciferase growth in erythrocytes, 48 h; further: on the % scale 0 is the no-effect control and ±100 the full control effect
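Luciferase-expressing P. falciparum in infected erythrocytes (2% hematocrit, 0.1% parasitemia final) in RPMI 1640/0.5% Albumax were exposed to compound for 48 hours at 37 C, 5% CO2; growth read as luminescence.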
Sm TGR block – blocks Schistosoma mansoni thioredoxin glutathione reductase. Q962Y6. Potency, µM (highest dose often 114 µM), for the others: at the highest dose activity change, negative = inhibition, hits mostly inhibitors. 3% of 360,000 active. purified TGR, DTNB reduction, TNB absorbance 405 nm. AID 485364; further: on the % scale 0 is the no-effect control and ±100 the full control effect; nearly all actives have a fitted effect of over 60% in size
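TGR 20 nM + NADPH 100 uM (dispensed conc.), cpd preinc 15 min RT; start with NADPH (500 uM addition) then DTNB (15 mM addition). Kinetic TNB absorbance, 405 nm filter. Four-parameter Hill fit across titration.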
Pf growth 96h – inhibits malaria parasite growth, 96 h. 6.9% of 320,000 active. AID 504834. P. falciparum luciferase reporter growth, 96 h. Potency, µM (top dose mostly 28.7 µM), without a hit: at the top dose activity change, negative = inhibition, most hits filed as inhibitors; further: on the % scale 0 is the no-effect control and ±100 the full control effect
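Luminescence readout: decreased luciferase signal marks inhibited growth of reporter-expressing P. falciparum in infected red cells (2% hematocrit, 0.05% parasitemia final), exposed to compound two generations (96 h, 37 C, 5% CO2).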
* = called active by the depositor; ? = inconclusive; / = no result shown; [ ] = another dose, or the depositor's remark. This is a sample that favours compounds with a hit; in the whole collection about 12% have one here. Unless noted, the call rests on the fitted dose curve; in most records, active means well fitted curve in the direction sought with a large enough effect; inconclusive means small, poorly fitted or top-dose-only effect, or another doubt; inactive means no such curve, though single readings can be large; an effect the other way counts as inactive or inconclusive. Potency means the concentration at half of the fitted maximal effect.

SMILES	SARS PLP yeast	Pf growth 48h	Sm TGR block	Pf growth 96h
O=C(N/N=C/c1ccccn1)c1ccc(Cl)cc1	20.2%	14.7µM*	2.5%	14.1%
COCCn1c(SC(C)C(=O)NCC2CCCO2)nc2sc3c(c2c1=O)CCC3 (centres undefined)	2.7%	?	-4.9%	8.28µM*
CCC(=O)N1CCc2cc(S(=O)(=O)NC(Cc3ccccc3)C(=O)Nc3cccc(OC)c3)ccc21 (centres undefined)	/	/	-1.6%	/
Cc1ccc(Sc2ncccc2C(=O)NCC(c2ccc(F)cc2)N2CCOCC2)cc1C (centres undefined)	-7.1%	11.7µM*	-10.1%	?
O=C(Oc1ccccc1F)c1ccc2c(=O)n3c(nc2c1)CCC3	-0.7%	5.3%	-4.6%	24.7%
O=C(O)c1ccc(S(=O)(=O)NC2CCCCCC2)cc1	-1.5%	12.0%	5.5%	11.7µM*
CCn1cc(C(=O)NCCOC)c(=O)c2cc(S(=O)(=O)N3CCOCC3)ccc21	/	/	7.6%	/
CC(C(=O)N(C)C1CCS(=O)(=O)C1)N1C(=O)/C(=C/c2ccc(F)cc2)SC1=S (centres undefined)	-2.7%	13.1µM*	-27.1%	11.7µM*
CCC1CCc2nc3sc(C(=O)Nc4cccc(F)c4)c(N)c3cc2C1 (centres undefined)	/	/	-2.4%	/
Cc1ccc2cc(CCNC(=O)C(=O)c3c[nH]c4ccccc34)c(=O)[nH]c2c1	0.6%	9.28µM*	11.0%	?
CCOC(=O)c1[nH]c2cc(OC)c(OC)cc2c1NC(=O)CN1CCN(c2ccc(OC)cc2)C(C)C1 (centres undefined)	-27.3%	9.28µM*	-2.7%	/
COc1ccccc1OCC(O)Cn1c(=N)n(Cc2ccccc2)c2ccccc21 (centres undefined)	7.7%	9.28µM*	0.1%	?
c1coc(Cn2nnnc2CN2CCN(C3CCCC3)CC2)c1	2.6%	8.8%	31.6µM*	1.0%
CCOC(=O)C1C(=O)C=C(c2ccc(C)cc2)CC1c1ccco1 (centres undefined)	-20.5%	?	-23.0%	79.4%
CC(=O)Nc1ccccc1C(=O)C(=O)Nc1ccc(C(=O)N2CCOCC2)cc1	-1.9%	81.3%	0.4%	-20.4%
Cn1cccc1Cc1nnc(SCC(=O)NCc2ccco2)n1-c1ccc(F)cc1	-1.9%	0.4%	44.7µM*	?
COc1ccc(NC(=O)N(Cc2cc3cc(C)ccc3[nH]c2=O)CC2CCCO2)cc1 (centres undefined)	-2.0%	3.29µM*	6.0%	-12.5%
Cc1ccsc1C1NC(=O)c2c(sc3c2CCCC3)N1 (centres undefined)	-19.4%	249.6%	35.5µM*	230.6%
COc1ccc(CCn2c(-c3cc([N+](=O)[O-])cc([N+](=O)[O-])c3)nc3nc4ccccc4nc32)cc1	12.3%	?	-9.7%	0.738µM*
COc1ccccc1N1CCN(C(=O)c2nc(SC)ncc2Cl)CC1	/	/	5.7%	/
COc1ccc(Cl)cc1NC(=O)CC1S/C(=N/N=C2CCCCCC2)NC1=O (centres undefined)	-2.7%	?	-12.6%	13.1µM*
CCc1ccc(-n2nc(C)c3c(C)cc(=O)n(CC(=O)Nc4ccc(OC)c(OC)c4)c32)cc1	/	/	-3.8%	/
Cc1ccc(NC(=O)CNC(=O)c2cccs2)nc1	1.7%	55.2%	-0.6%	54.6%
Cc1nnc2c(N3CCN(c4ccccc4F)CC3)nc3ccc(C(=O)c4ccccc4)cc3n12	/	/	0.7%	/
O=[N+]([O-])c1cc2oc3c(c2c(C=NCc2ccncc2)c1O)CCCC3	/	10.4µM*	?	?
SMILES	SARS PLP yeast	Pf growth 48h	Sm TGR block	Pf growth 96h
Cc1ccc(NC(=O)CSc2c3c(nc4ccccc24)CCCC3)cc1F	/	/	2.1%	/
O=C(NCC(=O)N(Cc1ccccc1)C(C(=O)NC1CCCC1)c1ccco1)c1ccco1 (centres undefined)	3.6%	-2.8%	-3.8%	5.22µM*
O=C(NCC(=O)N(c1ccccc1)C(C(=O)NC1CCCCC1)c1cccnc1)c1ccco1 (centres undefined)	3.7%	7.7%	-8.2%	?
COC(=O)c1ccc(C(C(=O)NC2CCCCC2)N(Cc2ccc(F)cc2)C(=O)Cc2cccs2)cc1 (centres undefined)	2.7%	11.7µM*	-8.9%	?
COc1ccc(C2Nc3cccc4cccc(c34)N2)cc1Br	-1.4%	10.4µM*	25.1µM*	?
CCCCNc1c(-c2ccc(OC)c(SC3CCCCC3)c2)nc2ccc(Cl)cn12	3.6%	/	/	/
NS(=O)(=O)c1ccc(NC(=O)/C=C/c2cn(-c3ccccc3)nc2-c2cccc(Cl)c2)cc1	0.5%	10.4µM*	/	-10.5%
Cc1cc(C)cc(NC(=O)CCc2nnc3n(C)c(=O)c4sccc4n23)c1	/	/	13.0%	/
Cc1cc(C)cc(N2C(=O)CC(N3CCOCC3)C2=O)c1 (centres undefined)	-27.5%	17.3%	50.1µM*	34.9%
COc1cccc(-n2cc(CN(C)Cc3nc(Cc4ccccc4)no3)cn2)c1	-1.1%	24.0%	18.7%	?
CCOc1ccc(NC(=O)c2ccc(NC(=O)c3cn4c5c(c(N6CCN(C)CC6)c(F)cc5c3=O)OCC4C)cc2)cc1 (centres undefined)	2.1%	2.33µM*	4.4%	2.62µM*
CCCc1cc(=O)[nH]c(SCc2nc(-c3ccc(C)cc3)no2)n1	/	/	5.7%	/
CC(C)(C)OC(=O)NCCCC[C@@H](C(=O)NCCCCCCCCCCC(=O)N1CCN(C(=O)OC(C)(C)C)CC1)n1cc(CCCC(=O)O)nn1	-0.5%	7.38µM*	-5.6%	5.86µM*
O=C(CCc1ccccc1)N1CCN(Cc2ccc(F)cc2Cl)CC1	-1.3%	?	12.5%	153.7%
Cc1ccc2oc(=O)c3cnn(CC(=O)NCCN4CCOCC4)c3c2c1	9.2%	12.6%	?	9.28µM*
O=C(c1ccc(CS(=O)c2ccccc2Cl)o1)N1CCCCCC1 (centres undefined)	?	-2.8%	39.8µM*	-23.7%
COc1cccc(NC(=O)CN(C)C(=O)c2ccc(-c3ccc(Cl)cc3)o2)c1	-19.7%	1.65µM*	?	5.86µM*
COc1cccc(Cn2c(=O)n(-c3ccc(Br)cc3F)c(=O)c3sc4ccccc4c32)c1	/	/	1.7%	/
Cc1ccc(S(=O)(=O)N2CCN(C(=O)CCc3c[nH]c4ccccc34)CC2)cc1	-10.9%	?	3.1%	?
COc1cc(/C=C(\C#N)C(=O)Nc2ccc(SC(F)F)cc2)cc(OC)c1OC	17.4%	/	-2.8%	5.22µM*
COc1ccccc1NS(=O)(=O)c1cc(C(=O)NCC(c2ccc(F)cc2)N2CCOCC2)ccc1C (centres undefined)	-1.1%	11.7µM*	-7.0%	?
Fc1ccc(NC(=S)Nc2cccnc2)c(Cl)c1	0.8%	3.1%	17.8µM*	?
CCC(=O)N1CCc2cc(S(=O)(=O)NC(Cc3ccccc3)C(=O)O)ccc21 (centres undefined)	0.9%	24.0%	0.8%	39.7%
Cc1ccc2nc(SCC(=O)NCc3ccc(F)cc3)nc(=O)n2c1	3.6%	1.6%	-3.8%	1.2%
O=C1CSC(=S)N1/N=C/c1c(F)cccc1F	0.6%	-5.9%	8.91µM*	39.6%
NC[C@@H]1O[C@H](OC2[C@@H](CO)O[C@@H](OC3[C@H](O)[C@H](N)C[C@H](N)[C@H]3OC3O[C@H](CO)[C@@H](O)[C@H](O)[C@@H]3N)[C@H]2O)C(N)[C@H](O)[C@@H]1O (some centres undefined)	/	-13.2%	/	0.3%
Cc1cccc(NC(=O)CSc2nc(N)c(NC(=O)c3ccccc3F)c(=O)[nH]2)c1	4.3%	33.3%	2.5%	?
